Measured values from PubChem BioAssay AID743398 (Broad Institute, 2014).
Hit rate of the full screen: of about 300,000 compounds, about 3,600 (1.2%) were called active. No stated cut-off is given here; in the data, active means activation above about 30% (passing the limit was not always enough); inconclusive means no clear call, values can overlap the other calls. This excerpt belongs to a sample that is enriched for actives.

Assay: Wnt/beta-catenin pathway activators, primary screen, cell-based, plate reader, single point (AID 743398);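 further: 0% = neutral control wells and 100% = positive control wells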
Conditions: Wnt/beta-catenin reporter cell assay, activator, at 9.35 µM, stronger effect = higher value
In the case of `COC(=O)C1=C(C)N(Cc2cccc(C(F)(F)F)c2)C(=NCc2ccccc2)NC1c1ccccc1C(F)(F)F` (stereo not given), the activation is reported as -15.6% (inactive).
In the case of `CCN1CCCC1CNC(=O)c1ccc2c(c1)NC(=O)/C(=C\c1ccccc1F)S2` (stereo not given), the activation is reported as -0.637% (inactive).
In the case of `Cn1c(-c2ccc(F)cc2)cc2onc(-c3ccccc3Cl)c2c1=O`, the activation is reported as 53.3% (active).
For `CS(=O)(=O)N1CCc2nc(-c3ccccc3)sc2C1`, the activation was 35.7% (active).
For `CC(C)(C)C(=O)CSc1nc2ccccc2o1`, the activation was 52.3% (active).
For `Cc1cccc(OCC(=O)Nc2ccccc2F)c1`, the activation was 22.2% (inactive).
In the case of `Cc1ccccc1-c1nc(NC(C)C)nc2cc(-c3ccccc3)sc12`, the activation is reported as -8.66% (inactive).
In the case of `Cc1nonc1NC(=O)c1oc2ccccc2c1C`, the activation is reported as 8.7% (inactive).
For `N#CC1=C(N)N(c2ccccc2)C2=C(C(=O)CCC2)C1c1ccccc1` (stereo not given), the activation was -0.648% (inactive).
For `CCCNC(=O)C1(C)CCN(Cc2csc(-c3ccc(Cl)cc3)n2)C1` (stereo not given), the activation was -1.95% (inactive).
For `COC(=O)c1c(-c2ccc(OC)cc2)c2c(c3c4cc(OC)ccc4n(S(=O)(=O)c4ccc(F)cc4)c13)C(=O)N(C)C2`, the activation was -8.37% (inactive).
With `Cc1cccc(OCC(=O)NCCCNC(=O)c2ccccn2)c1` the activation was -0.523% (inactive).
With `COc1cc(/C=C2/C(=O)ON=C2C)ccc1OCc1ccccc1F` the activation was 48.1% (active).
With `O=C(Nc1ccc(Cl)c(C(F)(F)F)c1)C1Cc2c(-c3ccccc3Oc3ccccc3)ccnc2O1` (stereo not given) the activation was -4.6% (inactive).
For `CC(C)Nc1ccc(-n2nc3ccccc3[n+]2[O-])cc1`, the activation was 40.2% (active).
With `CC(C)Cc1cc(C(=O)Nc2cc(Br)ccc2O)no1` the activation was 44.3% (active).
With `O=C(Oc1ccc(-c2nc(-c3ccccn3)no2)cc1)c1ccccc1` the activation was 1.55% (inactive).
For `COc1ccc(CC(N)c2csc(NC(=O)Nc3ccc(C(C)C)cc3)n2)cc1` (stereo not given), the activation was 0.986% (inactive).
For `Nc1ccc(-c2nnc(-c3ccccc3)o2)cc1`, the activation was 2.79% (inactive).
For `Cn1c(CCN2CCCC2)nc2cc(NS(=O)(=O)c3ccccc3)ccc21`, the activation was 2.48% (inactive).
With `CCOC(=O)N(C)c1c(CC)nc2c(OCc3ccccc3C(=O)OC)cccn12` the activation was 4.08% (inactive).
With `Cc1cccc(Nc2nc(-c3ccccc3)cs2)n1` the activation was 19.7% (inactive).
For `COC(=O)c1ccc(CSc2nncn2N)cc1`, the activation was -7.5% (inactive).
With `Cn1c(Cn2nnc3ccccc32)nnc1SCC(=O)c1ccccc1F` the activation was 85.8% (active).
In the case of `O=C1c2ccccc2NC(c2ccccn2)N1NS(=O)(=O)c1ccccc1` (stereo not given), the activation is reported as 31% (active).
With `Cc1cccc(OCCC(=O)Nc2ccccc2C(N)=O)c1` the activation was 1.98% (inactive).
With `CCc1nc2c(OCc3ccccc3)cccn2c1N(C)C(=O)c1ccco1` the activation was -1.39% (inactive).
For `CC[C@H](C)[C@H]1CNC(=O)C(=O)N1CC1CCN(CCc2ccc(OC)c(OC)c2)CC1`, the activation was -3.36% (inactive).
In the case of `O=C(Nc1ccc(C(=O)O)c(O)c1)c1ccccc1`, the activation is reported as -0.311% (inactive).
With `Cn1cccc1C(=O)OCC(=O)NCCc1ccccc1` the activation was 15.6% (inactive).
In the case of `CC(=O)c1ccc(S(=O)(=O)NCC2CCN(C(=O)C(=O)c3cccs3)CC2)cc1`, the activation is reported as -0.884% (inactive).
For `O=C(CN1CCN(c2ccc(Cl)cc2)CC1)c1ccccc1`, the activation was 0.814% (inactive).
In the case of `O=C(NCc1cccc(C(F)(F)F)c1)c1ccc2sc(COCCO)nc2c1`, the activation is reported as 0.012% (inactive).
For `COCCNC(=S)N(C)[C@H]1C[C@H]2c3[nH]c4ccccc4c3CCN2C[C@H]1[C@H](C)O`, the activation was -0.111% (inactive).
With `CC(=O)Oc1ccc(Cn2c(C)c(C(=O)NCc3ccc(C#N)cc3)sc2=O)cc1` the activation was -1.94% (inactive).
In the case of `Cc1ccc(F)c(S(=O)(=O)NC(=O)C2(C)CCN2C(=O)c2ccco2)c1` (stereo not given), the activation is reported as -0.487% (inactive).
For `COC(=O)c1ccc2nc(-c3ccc(OC)c(OC)c3)c(Cc3ccccc3)n2c1`, the activation was -2.38% (inactive).
In the case of `COc1ccc(-c2[nH]ncc2CN(C)Cc2cc(C)[nH]n2)c(F)c1`, the activation is reported as -0.792% (inactive).
For `CCOc1ccc2nc(N3CCCN(C(=O)Nc4ccccc4C)CC3)c(C#N)cc2c1`, the activation was -1.99% (inactive).
With `C[C@H](CO)N1C[C@H](C)[C@@H](CN(C)C(=O)Nc2ccccc2F)OCc2cn(nn2)CCCC1=O` the activation was -2.87% (inactive).
For `Nc1[nH]c(C(=O)c2ccc(Br)cc2)c(-c2ccc3c(c2)OCO3)c1C(=O)NCCc1c[nH]c2ccccc12`, the activation was 0.212% (inactive).
With `Cc1ccc(-n2ncc3c(Nc4cccc(C(=O)O)c4)ncnc32)cc1` the activation was 42.2% (active).
With `CCOC(=O)[C@H]1Nc2ccc(Cl)cc2[C@@H]2[C@H]1C1CC(c3ccccc31)N2C(=O)OCc1ccccc1` (stereo not given in full) the activation was -1.09% (inactive).
For `Cc1cccc(N2C(=O)c3ccc(C(=O)Nc4cccc(C(=O)O)c4)cc3C2=O)c1`, the activation was 3.97% (inactive).
With `COC(=O)c1ccc(NC(=O)c2ccco2)cc1` the activation was 58% (active).
In the case of `COc1ccc(NC(=O)C2(C)Cc3c(-c4cccc(NC(C)=O)c4)ccnc3O2)cc1OC` (stereo not given), the activation is reported as -0.993% (inactive).
In the case of `O=C1Nc2ccccc2-n2nnnc2C1N1CCN(c2cccc(C(F)(F)F)n2)CC1` (stereo not given), the activation is reported as -4.31% (inactive).
In the case of `O=C(NCc1ccccc1)[C@@H]1CCCN1C(=O)[C@H]1CCCN1C(=O)c1cccc(Cl)c1`, the activation is reported as 3.03% (inactive).
For `CCOc1cccc2cc(C(=O)OCC(=O)Nc3c(C)cccc3CC)c(=O)oc12`, the activation was 8.56% (inactive).
For `O=C(c1ccc(N2CCOCC2)c([N+](=O)[O-])c1)N1CCN(c2ccccc2F)CC1`, the activation was -6.11% (inactive).
For `CNC(=O)c1ccc(CN(C)C(=O)c2cc(C3CC3)nc3c2cnn3C(C)C)cc1`, the activation was 7.06% (inactive).
With `CCc1nc2c(OCCOc3ccccc3)cccn2c1N(C)C(=O)c1cccs1` the activation was -2.69% (inactive).
For `O=C(CSC(=S)N1CCCCC1)c1c(F)cccc1F`, the activation was 58.4% (active).
In the case of `O=C(O)CSCc1nc2ccccc2s1`, the activation is reported as 39.2% (active).
In the case of `COc1cccc(CNc2nc3cc(-c4csc5ccccc45)sc3c(=O)n2C)c1`, the activation is reported as -2.71% (inactive).
With `CCOC(=O)C1=C(CC)Nc2ccccc2N=C1N` the activation was 38.3% (active).
For `CC1(C)CC(=O)C=C(c2ccc(COC(=O)c3cc(F)cc(F)c3)cc2)C1=O`, the activation was 0.449% (inactive).
With `CCOC(=O)[C@]12CCCC=C1N(CCC1=CCCCC1)C(=O)[C@H](CC(=O)N1CCSCC1)C2` the activation was -2.19% (inactive).
With `CCCc1cc(=O)n2[nH]c(C)c(-c3ccc(Cl)cc3)c2n1` the activation was -2.59% (inactive).
With `CCOc1ccc2[nH]c(=S)sc2c1` the activation was 6.79% (inactive).
